{"source": "paper PMC12136788", "binders": {"B1": {"name": "chr1:112309342:112309343:+_ENSG00000064703_ENST00000369702|hu_hu|FALSE|FALSE (ssRNA)", "RNA": "GGGAGUUCUACAGUCCGACGAUCUCUCCAGUACUCCUCAUAAUCCUGAUAGGUAUCAGAAAAACUCAGACGUAUUUCCCUAUGACAGUCAUACCAAUCAUCUUCCUGGGCUUCAGUCUGCAAUCUGAAGGAAGACCGCCUGGGCAACAGAGGAUUGAGCAUCA"}, "B2": {"name": "chr2:158287933:158287934:+_ENSMUSG00000027652_ENSMUST00000141497|mus_hu|FALSE|FALSE (ssRNA)", "RNA": "GGGAGUUCUACAGUCCGACGAUCAAGAGGUUGUUCCAGCAUUGCCAGGAUGACACUGUUAUCCAAGACAAAGUACCGGAAACUAUGCUUGUUUAUGGUUGGCAGCCUGGAGUAUUUAAUCAAAGUGGUCUCAUUCACAAGACUCAACAGAGGAUUGAGCAUCA"}, "B3": {"name": "chr3:179287964:179287965:+_ENSG00000136518_ENST00000429709|hu_hu|hu_hu_hu_mus_True|28_28 (ssRNA)", "RNA": "GGGAGUUCUACAGUCCGACGAUCCUUGAGUGGUGAGAUGGCCUCCAUGUUCUCCCUGGGCACGCGGAGGGCAUUGGUGUCUAUGUAGUAGGUGGGCCCGCCCUGCUUGCCUUUAUCACCAUCAAUCUCCAUCAUUGUACUUCCCAACAGAGGAUUGAGCAUCA"}, "B4": {"name": "chr4:131761308:131761309:-_ENSMUSG00000040025_ENSMUST00000102570|mus_mus|FALSE|FALSE (ssRNA)", "RNA": "GGGAGUUCUACAGUCCGACGAUCGCUGACUGUCCAUCAAUCAUGGCUCCACCUAAGGAGCUGGGUGCAUAAGCGUAAUUGCUACUAUAUCCAGAGCUUUGAGUAGACUGUCCCUGAGAACUGUUAUUUCCCCAUGCUGAGAAGCAACAGAGGAUUGAGCAUCA"}, "B5": {"name": "chr11:87793471:87793472:-_ENSMUSG00000020483_ENSMUST00000020775|mus_mus|mus_mus_mus_hu_False|8_68 (ssRNA)", "RNA": "GGGAGUUCUACAGUCCGACGAUCUGGACUUGAAAAUAAAAGAAUAAGCUGGAUCCCCCACCCCCCCACAGUGUCAACCCUACACGAGAGUUUUGAAGGCGACUCAUGAAAAUCAGCAGCUCAAACGAAUGACAACCCCCCACCCAACAGAGGAUUGAGCAUCA"}, "B6": {"name": "chr11:87793471:87793472:-_ENSMUSG00000020483_ENSMUST00000020775|mus_mus|mus_mus_mus_hu_False|8_98 (ssRNA)", "RNA": "B5 RNA with G41A, U44A, A45U, G70U"}, "B7": {"name": "chr11:87793471:87793472:-_ENSMUSG00000020483_ENSMUST00000020775|mus_mus|mus_mus_mus_hu_False|8_78 (ssRNA)", "RNA": "B5 RNA with A59C, C60A, C65U, C66U, G70U"}, "B8": {"name": "chr7:56127975:56127976:+_ENSG00000146731_ENST00000540286|hu_mus|FALSE|FALSE (ssRNA)", "RNA": "GGGAGUUCUACAGUCCGACGAUCUGGUCCUUUAACCAGUAAAGUGACAGAACGGGGAUUGUUACACUUCUCAAUAAAGGUGAACUUCUCCUCACCCAGUGUAUACUCAUAGACAAGCUCUGCAUGUCCCAAACAGUCAGGAUUCAACAGAGGAUUGAGCAUCA"}, "B9": {"name": "chr13:100193624:100193625:-_ENSMUSG00000052727_ENSMUST00000064762|mus_mus|FALSE|FALSE (ssRNA)", "RNA": "GGGAGUUCUACAGUCCGACGAUCAAACCCUCAGAGUAAAAGAGCAGUGCGAAACAUACGCUUUACAGACGAAAAUAAACUAAAAUGUAAAUUUUGAAAUAAAUAACUAACAUAGAAAAUAAAAUGAGGUCAUUGUUCACUACCCAACAGAGGAUUGAGCAUCA"}, "B10": {"name": "chr13:100193624:100193625:-_ENSMUSG00000052727_ENSMUST00000064762|mus_mus|motif|central (ssRNA)", "RNA": "B9 RNA with U80G, A81G"}, "B11": {"name": "chr16:94651144:94651145:+_ENSMUSG00000040785_ENSMUST00000117648|mus_hu|mus_mus_mus_hu_True|18_58 (ssRNA)", "RNA": "GGGAGUUCUACAGUCCGACGAUCAUUUUCUUGAAUCAAGUGGCGAAUAACAUAGUCCACUGCUUCAUUUAGAAAAUUUUUGCUAGAAAAACAGGUUGUAUAGUCUUCUGUGCUCAAAACCUUCCAAGAAAGCAAUUCUUUGAGCAACAGAGGAUUGAGCAUCA"}, "B12": {"name": "chr13:100201144:100201145:-_ENSMUSG00000052727_ENSMUST00000064762|mus_hu|FALSE|FALSE (ssRNA)", "RNA": "GGGAGUUCUACAGUCCGACGAUCCUCCUCCAUAGGUGGUAUCUUAUGUGAUAAACUGGAGUCCUGCAUGUCAGAAGGACUGUAGUCCACUUCAGUUGGCCCAUUUUCAGUGAUGUGAAGCACGCCUGCACCCACUGUAGGGUGCAACAGAGGAUUGAGCAUCA"}, "B13": {"name": "95238312_95238432_61_3pUTR_ENSMUSG00000015522_ENSMUST00000090804|mouse|control|control (ssRNA)", "RNA": "GGGAGUUCUACAGUCCGACGAUCACCCUCGGUGGGAGGGGCAGCCGCCACCGAGCUGGGGGAGGGGAGGGAAGAGCCACUCCGCAGAUUAGGCACCUUACCGCCGCCACCGCUACCGCGGAAUCCAAGAUGGCGGACGCCCACCAACAGAGGAUUGAGCAUCA"}, "B14": {"name": "chr6:114274515:114274516:-_ENSG00000196591_ENST00000368632|hu_mus|motif|central (ssRNA)", "RNA": "GGGAGUUCUACAGUCCGACGAUCCAUCACGCGAUCUGUUGUAUAAAAAGCUUCCUCAACACCAUCACCAUGGUGGAUGUCGGUGUCAAUAUAUAAGACUCUCUGAUGAUACUUAAGUAAUUCGAGGAUGGCAAGCACAAUAUCCAACAGAGGAUUGAGCAUCA"}, "B15": {"name": "chr1:220276048:220276049:+_ENSG00000067704_ENST00000302637|hu_hu|hu_hu_hu_mus_True|8_58 (ssRNA)", "RNA": "GGGAGUUCUACAGUCCGACGAUCGCAAAUUGCCUGGUUGGCGGGAAUUGUCCAAGGCUGGGUGGUCCAAACUAAAAUACUAACAGGGGAUGAGGCAUCUGUAAGAGACUCCAACUUCGGAGGAGGUUUUAAGAGAGGGAAUCUCAACAGAGGAUUGAGCAUCA"}}, "note": "Substitutions are numbered along the chain they refer to. The full ranking holds about 24,000 sequences; the median of “enrichment r” is about 0.99, and the highest 2% start at about 3.7. The entries come from a sample that favours the highest values as a whole.", "data": [{"molecular_target": "T1, UNK ZnF1-3 (human, UniProt Q9C0B0 31-174)", "T1 sequence": "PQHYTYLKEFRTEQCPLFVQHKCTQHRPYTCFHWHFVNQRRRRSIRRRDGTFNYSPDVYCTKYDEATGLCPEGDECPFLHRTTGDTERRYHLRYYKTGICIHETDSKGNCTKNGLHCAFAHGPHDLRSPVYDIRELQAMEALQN", "assay": "nsRBNS (natural sequence RNA bind-n-seq); RBNS binding buffer (assumed for nsRBNS): 25 mM Tris pH 7.5, 150 mM KCl, 3 mM MgCl2, 0.01% Triton X-100, 500 ug/ml BSA, 20 U/ml SUPERase-In, 4 C; UNK is unkempt and MSI1 is Musashi-1; names of the RNAs are library labels; protein concentration not given here; high values mean tight binding", "units": {"binding signal": "enrichment R"}, "values": [{"binder": "B1", "binding signal": 0.941}, {"binder": "B2", "binding signal": 0.695}, {"binder": "B3", "binding signal": 0.667}, {"binder": "B4", "binding signal": 1.1}, {"binder": "B5", "binding signal": 2.23}, {"binder": "B6", "binding signal": 4.4}, {"binder": "B7", "binding signal": 1.99}, {"binder": "B8", "binding signal": 0.526}, {"binder": "B9", "binding signal": 9.34}, {"binder": "B10", "binding signal": 4.16}, {"binder": "B11", "binding signal": 0.507}, {"binder": "B12", "binding signal": 0.585}, {"binder": "B13", "binding signal": 0.955}, {"binder": "B14", "binding signal": 1.5}, {"binder": "B15", "binding signal": 3.69}]}]}
